Assay results taken from PubChem BioAssay (NCATS).
Records with an inconclusive call do not appear. Calls of active or inactive are those of the source. The call rests on the fitted dose curve; in most records, active means well fitted curve in the direction sought with a large enough effect; inconclusive means small, poorly fitted or top-dose-only effect, or another doubt; inactive means no such curve, though single readings can be large; an effect the other way counts as inactive or inconclusive.

Tests used:
[1] = qHTS of pediatric cancer cell lines to identify multiple opportunities for drug repurposing: Primary screen for BT-12 cells (AID 1347101); further: nearly all actives have a fitted effect of over 25% in size
Summary of the method: (§1)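 Cells (500-1,000/well) rested 5 h, then received compounds for 48 h; metabolically active cells were measured by CellTiter-Glo luminescence. Final concentrations spanned up to 46 µM (MIPE, 11-point) or 0.59 nM-46 µM (NPC, 8-point) in primary screens, 11-point in follow-ups.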

[2] = qHTS of pediatric cancer cell lines to identify multiple opportunities for drug repurposing: Primary screen for Rh18 cells (AID 1347102); further: nearly all actives have a fitted effect of over 65% in size
Summary of the method: (§2)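 Viability after 48 h compound treatment at 37C, 500-1,000 cells/well, read as ATP luminescence with CellTiter-Glo. Primary screens used 11-point (MIPE, 0.78 nM-46 µM) or 8-point (NPC, 0.59 nM-46 µM) final concentrations; follow-up screens used 11-point dilutions.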

[3] = qHTS of pediatric cancer cell lines to identify multiple opportunities for drug repurposing: Primary screen for RD cells (AID 1347104); further: nearly all actives have a fitted effect of over 55% in size
Summary of the method: (§3)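 Quantitative HTS format: each compound titrated (MIPE 11 points from 0.78 nM, NPC 8 points from 0.59 nM) onto cells plated 5 hours earlier. After 48 h at 37 degrees C, CellTiter-Glo luminescence was recorded.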

[4] = qHTS of pediatric cancer cell lines to identify multiple opportunities for drug repurposing: Primary screen for MG 63 (6-TG R) cells (AID 1347105); further: nearly all actives have a fitted effect of over 50% in size
Summary of the method: as §3

[5] = qHTS of pediatric cancer cell lines to identify multiple opportunities for drug repurposing: Primary screen for control Hh wild type fibroblast cells (AID 1347106);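 further: series mostly up to about 46 µM; a drop in luminescence marks cytotoxicity and a rise apparent proliferation; nearly all actives have a fitted effect of over 55% in size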
Summary of the method: as §2

[6] = qHTS of pediatric cancer cell lines to identify multiple opportunities for drug repurposing: Primary screen for Rh30 cells (AID 1347107); further: series mostly up to about 46 µM; nearly all actives have a fitted effect of over 75% in size
Summary of the method: as §2

[7] = qHTS of pediatric cancer cell lines to identify multiple opportunities for drug repurposing: Primary screen for Rh41 cells (AID 1347108);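 further: series mostly up to about 46 µM; luminescence drop marks cytotoxic hits; nearly all actives have a fitted effect of over 70% in size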
Summary of the method: as §3

[8] = qHTS of pediatric cancer cell lines to identify multiple opportunities for drug repurposing: Primary screen for OHS-50 cells (AID 1347103); further: nearly all actives have a fitted effect of over 40% in size
Summary of the method: as §1

Measured: Potency

CC(Cc1ccccc1)NCc1ccccc1Cl (centres undefined)
not listed: [8]
inactive: all other assays above

COP(=S)(OC)Oc1ccc(Sc2ccc(OP(=S)(OC)OC)cc2)cc1
not listed: [3]
inactive: all other assays above

C[C@H](N)[C@H](O)c1ccc(O)c(O)c1
not listed: [3]
inactive: all other assays above

O=C(N[C@@H]1N=C(c2ccccc2F)c2cccc3c2N(CC3)C1=O)c1cc2ccccc2[nH]1
not listed: [3] | [4]
inactive: all other assays above

C1CN2CCC1CC2
not listed: [8]
inactive: all other assays above

CN1C[C@@H](NS(=O)(=O)N(C)C)C[C@@H]2c3cccc4c3c(cn4C)C[C@H]21
not listed: [8]
inactive: all other assays above

CCOC(C(=O)OCCN(C)C)(c1ccccc1)c1ccccc1
not listed: [8]
inactive: all other assays above

COc1ccc(OC)c(CC(C)N)c1 (centres undefined)
not listed: [3]
inactive: all other assays above

CC(C(O)c1ccccc1)N(C)C/C=C/c1ccccc1 (centres undefined)
not listed: [8]
inactive: all other assays above

CCN(CC)Cc1nccn1-c1ccc([N+](=O)[O-])cc1C(=O)c1ccccc1Cl
not listed: [8]
inactive: all other assays above

CCN1CCCC1CNC(=O)C(O)(c1ccccc1)c1ccccc1 (centres undefined)
not listed: [3]
inactive: all other assays above

CCCCC1C(=O)NC(=O)N(C2CCCCC2)C1=O (centres undefined)
not listed: [3]
inactive: all other assays above

CCC(=O)O[C@H]1CC[C@H]2[C@@H]3CCC4=CC(=O)CC[C@]4(C)[C@H]3CC[C@]12C
not listed: [8]
inactive: all other assays above

C[C@H]1CNCCc2ccc(Cl)cc21
not listed: [8]
inactive: all other assays above

CCOC(=O)NC(C)(C)Cc1ccc(Cl)cc1
not listed: [3]
inactive: all other assays above

CCOC(=O)NC(O)C(Cl)(Cl)Cl (centres undefined)
not listed: [8]
inactive: all other assays above

C[N+]1(C)[C@@H]2CC[C@H]1CC(OC(=O)C(CO)c1ccccc1)C2 (some centres undefined)
not listed: [8]
inactive: all other assays above

CCC(=O)OC1(c2ccccc2)CCN(C)CC1
not listed: [7] | [8]
inactive: all other assays above

CC(C)(C)OC(=O)c1ncn2c1[C@@H]1CCCN1C(=O)c1c(Br)cccc1-2
not listed: [8]
inactive: all other assays above

COc1cc(N)c(Cl)cc1C(=O)NC1CN2CCC1CC2 (centres undefined)
not listed: [3]
inactive: all other assays above

C[C@]12CC[C@H]3[C@@H](CC=C4C[C@@H](O)CC[C@@]43C)[C@@H]1CC[C@@H]2O
not listed: [8]
inactive: all other assays above

CN(C)C(=O)Oc1cc(OC(=O)N(C)C)cc(C(O)CNC(C)(C)C)c1 (centres undefined)
not listed: [8]
inactive: all other assays above

CCOC(=O)C(c1c(O)c2ccccc2oc1=O)c1c(O)c2ccccc2oc1=O
not listed: [8]
inactive: all other assays above

CN1CCc2cc(Cl)c(O)cc2[C@H]2c3ccccc3CC[C@@H]21
not listed: [8]
inactive: all other assays above

O=C(CCCCl)c1ccc(F)cc1
not listed: [3]
inactive: all other assays above

NCc1cccnc1
not listed: [3]
inactive: all other assays above

Sc1ccccc1Cl
not listed: [3]
inactive: all other assays above

CN(C)CCc1c[nH]c2ccc(O)cc12
not listed: [3] | [7]
inactive: all other assays above

C[C@]12C=CC(=O)C=C1CC[C@@H]1[C@@H]2CC[C@@]2(C)[C@H]1CC[C@]2(C)O
not listed: [8]
inactive: all other assays above

CN(C)CCc1c[nH]c2cccc(O)c12
not listed: [3]
inactive: all other assays above

Cc1cccc(Cc2cnc[nH]2)c1C
not listed: [8]
inactive: all other assays above
